“And” between values parts separate entries of the source, which are not always exact repeats. Equal entries are not always repeated. Out of some 5,500 compounds screened, about 2,000 (36%) were called active. Inconclusive results (about 18%) are left out. Cut-off read from the data, not from the text of the source: active = normalized growth mostly below about 0.91 (no sharp cut-off); inconclusive = no clear call, values can overlap the other calls; inactive = mostly above about 0.92. Some of the results follow.
Test: chemical genetic growth profiling, strain panel (AID 1159580);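 note: tested at 20 µM; growth read once vehicle control cultures reached saturation at 30 °C; 1 = growth at the plate median or of vehicle wells; lower values mean less growth of the strain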
Conditions: S. cerevisiae deletion strains, growth OD

Measured: normalized growth

CN1C(C(=O)Nc2ccccn2)=C(O)c2ccccc2S1(=O)=O
inactive: locus YAL013W, strain DEP1, active compounds read low 0.977 and 0.995 | locus YAL021C, strain ccr4, active compounds read low 0.977 | locus YAL026C, strain drs2, active compounds read low 0.964 | locus YAL030W, strain snc1, active compounds read low 0.944 | locus YAL040C, strain CLN3, active compounds read low 1 | locus YBL061C, strain skt5, active compounds read low 0.966 | locus YBR009C, strain hhf1, active compounds read low 0.932 | locus YBR021W, strain FUR4, active compounds read low 0.994 | locus YBR023C, strain chs3, active compounds read low 0.982 | locus YBR171W, strain sec66, active compounds read low 0.922 | locus YBR229C, strain ROT2, active compounds read low 0.965 | locus YBR231C, strain swc5, active compounds read low 0.953 | locus YBR279W, strain paf1, active compounds read low 0.979 | locus YCL011C, strain gbp2, active compounds read low 0.956 | locus YCL016C, strain dcc1, active compounds read low 0.969 | locus YCL029C, strain bik1, active compounds read low 0.955 | locus YCL061C, strain MRC1 (second series), active compounds read low 0.997 | locus YCL069W, strain vba3, active compounds read low 0.961 | locus YCR088W, strain abp1, active compounds read low 0.968 | locus YDL005C, strain med2, active compounds read low 0.964 | locus YDL035C, strain GPR1, active compounds read low 1.01 | locus YDL040C, strain nat1, active compounds read low 0.966 | locus YDL074C, strain BRE1, active compounds read low 0.992 | locus YDL101C, strain DUN1, active compounds read low 0.997 | locus YDL134C, strain PPH21, active compounds read low 0.98 | locus YDL185W, strain tfp1, active compounds read low 0.922 | locus YDL192W, strain arf1, active compounds read low 0.966 | locus YDR001C, strain nth1, active compounds read low 0.956 | locus YDR069C, strain doa4, active compounds read low 0.984 | locus YDR101C, strain arx1, active compounds read low 0.966 | locus YDR137W, strain rgp1, active compounds read low 0.918 | locus YDR150W, strain NUM1, active compounds read low 0.971 | locus YDR159W, strain sac3, active compounds read low 0.966 | locus YDR162C, strain NBP2, active compounds read low 0.991 | locus YDR195W, strain ref2 0.962 | locus YDR297W, strain sur2, active compounds read low 0.945 | locus YDR318W, strain mcm21, active compounds read low 0.944 | locus YDR334W, strain swr1, active compounds read low 0.974 | locus YDR335W, strain msn5, active compounds read low 0.97 | locus YDR363W, strain ESC2, active compounds read low 1.02 | locus YDR388W, active compounds read low 0.953 | locus YDR502C, strain sam2, active compounds read low 0.957 | locus YEL003W, strain gim4, active compounds read low 0.946 | locus YEL037C, strain rad23, active compounds read low 0.976 | locus YEL061C, strain CIN8 (second series), active compounds read low 0.978 | locus YEL061C, strain CIN8, active compounds read low 0.977 | locus YER002W, strain NOP16, active compounds read low 0.979 | locus YER015W, strain faa2, active compounds read low 0.961 | locus YER016W, strain bim1, active compounds read low 0.976 | locus YER110C, active compounds read low 0.97 | locus YER111C, strain swi4, active compounds read low 0.958 | locus YER155C, strain BEM2 (second series), active compounds read low 0.882 | locus YER155C, strain BEM2, active compounds read low 0.962 | locus YER167W, strain BCK2, active compounds read low 0.968 | locus YFR010W, strain ubp6, active compounds read low 0.971 | locus YGL078C, strain dbp3, active compounds read low 0.959 | locus YGL086W, strain mad1, active compounds read low 0.95 | locus YGL167C, strain pmr1, active compounds read low 0.937 | locus YGL173C, strain kem1, active compounds read low 0.957 | locus YGL227W, strain vid30, active compounds read low 0.964 | locus YGL240W, strain doc1, active compounds read low 0.949 | locus YGL248W, strain PDE1, active compounds read low 0.984 | locus YGL253W, strain hxk2, active compounds read low 0.961 | locus YGR078C, strain PAC10, active compounds read low 0.975 | locus YGR135W, strain pre9, active compounds read low 0.958 | locus YGR229C, strain SMI1, active compounds read low 0.98 and 1.02 | locus YGR252W, strain gcn5, active compounds read low 0.99 | locus YHR013C, strain ard1, active compounds read low 0.91 | locus YHR027C, strain rpn1, active compounds read low 0.982 | locus YHR030C, strain SLT2, active compounds read low 0.972 and 0.968 | locus YHR079C, strain IRE1 (second series), active compounds read low 0.96 | locus YHR079C, strain IRE1, active compounds read low 0.947 | locus YHR094C, strain hxt1, active compounds read low 0.956 | locus YHR129C, strain ARP1, active compounds read low 0.97 | locus YHR142W, strain chs7, active compounds read low 0.951 | locus YHR200W, strain rpn10, active compounds read low 0.972 | locus YIL066C, strain RNR3, active compounds read low 0.99 | locus YIL073C, strain SPO22, active compounds read low 0.985 | locus YIL125W, strain kgd1, active compounds read low 0.946 | locus YIR030C, strain dcg1, active compounds read low 0.959 | locus YJL092W, strain hpr5, active compounds read low 0.962 | locus YJL095W, strain BCK1 (second series), active compounds read low 0.951 | locus YJL095W, strain BCK1, active compounds read low 0.971 and 0.957 | locus YJL115W, strain asf1, active compounds read low 0.985 | locus YJL134W, strain LCB3, active compounds read low 0.967 | locus YJL154C, strain vps35, active compounds read low 0.962 | locus YJL164C, strain tpk1, active compounds read low 0.951 | locus YJL168C, strain set2, active compounds read low 0.938 | locus YJL187C, strain SWE1 (second series), active compounds read low 0.999 | locus YJR043C, strain POL32, active compounds read low 0.995 | locus YJR066W, strain TOR1, active compounds read low 0.918 | locus YJR075W, strain HOC1, active compounds read low 0.991 and 1
active: locus YDR392W, strain spt3, active compounds read low 0.539 | locus YJL129C, strain trk1, active compounds read low 0.679 | locus YJL166W, strain qcr8, active compounds read low 0.898

— PubChem BioAssay AID1159580 (chemical genetic matrix, 2015)
